Experimental data taken from PubChem BioAssay AID588453 (National Center for Advancing Translational Sciences (NCATS), 2011).
Among all 390,000 compounds or so, about 4,000 (1%) were called active. Not shown: some 4% with an inconclusive outcome. Calls follow the shape of the dose curve; as a rule, active = well fitted inhibition curve with a large enough effect; inconclusive = small, poorly fitted or top-dose-only effect; inactive = no such curve, though single readings can be large or run the other way. For the sample, actives were picked, then their nearest neighbours and some compounds at random.

Each molecule was assayed against Thioredoxin reductase 1, cytoplasmic (Rattus norvegicus) (UniProt O89049) (assay: qHTS Assay for Inhibitors of Mammalian Selenoprotein Thioredoxin Reductase 1 (TrxR1): qHTS). Conditions: recombinant rTrxR1, NADPH fluorescence consumption, selenite substrate; series mostly up to 114 µM; activity change, negative = inhibition: at the top concentration.
Summary of the method: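 Rat TrxR1 (90 nM in the dispensed reagent) was pre-reduced with 400 uM NADPH for 5 min at room temperature, then incubated with compound for 15 min. After 400 uM selenite was added, NADPH fluorescence (Ex 340/Em 450 nm) was followed for 8 min.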
% is scaled to controls: 0 for no effect and ±100 for the full control effect; potency is read from the fitted curve at half-maximal effect.
Also: nearly all actives have a fitted effect of over 65% in size.

Thioredoxin reductase 1, cytoplasmic (Rattus norvegicus), sequence (O89049 whole entry, looked up): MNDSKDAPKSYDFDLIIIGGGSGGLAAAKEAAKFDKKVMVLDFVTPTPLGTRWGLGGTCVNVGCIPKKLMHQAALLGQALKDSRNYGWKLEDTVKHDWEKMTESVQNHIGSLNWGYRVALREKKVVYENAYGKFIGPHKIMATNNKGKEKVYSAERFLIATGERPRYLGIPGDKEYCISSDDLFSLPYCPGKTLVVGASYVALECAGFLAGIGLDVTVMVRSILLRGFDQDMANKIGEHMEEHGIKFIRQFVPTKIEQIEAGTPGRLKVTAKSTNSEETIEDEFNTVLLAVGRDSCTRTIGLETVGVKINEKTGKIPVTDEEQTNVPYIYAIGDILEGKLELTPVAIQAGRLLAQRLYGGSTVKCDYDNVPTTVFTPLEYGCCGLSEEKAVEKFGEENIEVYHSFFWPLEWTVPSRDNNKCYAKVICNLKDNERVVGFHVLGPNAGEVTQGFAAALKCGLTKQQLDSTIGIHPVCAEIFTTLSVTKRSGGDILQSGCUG

| Structure (SMILES) | activity change, negative = inhibition | Potency |
| --- | --- | --- |
| COc1ccc(-c2nc(C)c(CCNC(=O)c3ccc(C(F)(F)F)cc3)s2)cc1OC | 14.7% [at 57.1 µM] (inactive) |  |
| Cc1ccc2nc(N3CCN(c4cccc(Cl)c4)CC3)c3nnnn3c2c1 | 7.14% (inactive) |  |
| O=C1c2ccccc2C(=O)N1CCOc1ccc(F)cc1 | 17.5% (inactive) |  |
| COc1ccc(-c2oc3ncnc(NCCCO)c3c2-c2ccc(OC)cc2)cc1 | 4.95% [at 57.1 µM] (inactive) |  |
| O=C1CCC[C@@H]2C[C@@]3(C[C@@H]4CCN1[C@H]24)Nc1ccccc1NC3=NCc1ccccc1 | 11.3% (inactive) |  |
| CCCCS(=O)(=O)c1oc(-c2cccs2)nc1S(=O)(=O)c1ccccc1 |  | 0.447 µM (active) |
| O=C(CSc1nnc(-c2ccco2)n1CC1CCCO1)c1ccccc1 (centres undefined) |  | 44.7 µM (active) |
| Cc1ccc(-c2nnc(SCC(=O)NCc3ccccc3)nc2-c2ccc(C)cc2)cc1 | 20.8% [at 57.1 µM] (inactive) |  |
| Cc1cccc(-n2ccnc2SCC(=O)Nc2cccc3ccccc23)c1C | 12.3% [at 57.1 µM] (inactive) |  |
| O=[N+]([O-])c1cc(S(=O)(=O)CCCN2CCOCC2)ccc1F |  | 11.2 µM (active) |
| COc1ccc2cc(-c3[nH]ncc3CNCCn3nc(C)cc3C)ccc2c1 | 28.7% (inactive) |  |
| Cn1c(=O)c(C(=O)O)nn(-c2ccccc2)c1=O | 2.12% (inactive) |  |
| O=[N+]([O-])c1cccc(/C([O-])=C(/C(=S)Nc2ccccc2F)[n+]2ccccc2)c1 | 10.2% [at 57.1 µM] (inactive) |  |
| CC(C)c1ccc(S(=O)(=O)Nc2ccc(O)c(Sc3nc4ccccc4s3)c2)cc1 | -12.7% (inactive) |  |
| O=C(c1noc2c1CCCC2)N1CCc2ccccc2C1 | 6.82% (inactive) |  |
| COc1ccc(OC)c(NC(=O)Cn2c(=O)n(Cc3ccccc3)c(=O)c3ccccc32)c1 | 23.8% (inactive) |  |
| COc1ccc(CNC(=O)Cn2nnc(-c3ccc(S(C)(=O)=O)cc3)n2)cc1 | 15.6% (inactive) |  |
| Cc1ccc(NC(=O)c2nc(S(=O)(=O)Cc3cccc(C)c3)ncc2Cl)cc1 |  | 1.78 µM (active) |
| O=C(O)C1CC=CC2CCN(C3CCCCC3)C(=O)C21 (centres undefined) | 4.14% (inactive) |  |
| CC1=C/C(=N\OS(=O)(=O)c2ccccc2)C=CC1=O |  | 1.78 µM (active) |
| COc1ccc(-c2cn3c(n2)sc2cc(C(=O)Nc4ccccc4F)ccc23)cc1 | 18.2% (inactive) |  |
| C/C=C(\C)C(=O)N1CC2(CC(c3cccc(NC(=O)CCCCC)c3)=NO2)C[C@@H]1C(N)=O (some centres undefined) | -4.01% [at 57.1 µM] (inactive) |  |

| Structure (SMILES) | activity change, negative = inhibition | Potency |
| --- | --- | --- |
| COC(=O)c1ccccc1NC(=O)Cc1ccccc1OC | -5.24% (inactive) |  |
| Cc1c(CCO)sc[n+]1CC(=O)c1ccc2ccccc2c1 | 14% (inactive) |  |
| CCOc1ccc(CNC(=O)c2ccc3nc(CC)c(CC)nc3c2)cc1OC | 15.6% [at 57.1 µM] (inactive) |  |
| CCCCCCCNc1ccc(/C=C/c2ccnc3ccccc23)cc1 | 16.1% (inactive) |  |
| C[C@@H]1NC(=O)c2cc([N+](=O)[O-])cc(F)c2NCCC[C@@H](C(N)=O)NC(=O)[C@H](CC(N)=O)NC1=O | -7.55% (inactive) |  |
| C[n+]1ccccc1C1CCCC/C1=N\Nc1ccc([N+](=O)[O-])cc1[N+](=O)[O-] (centres undefined) | -2.33% (inactive) |  |
| Cc1ccc(NC(=O)CN2C(=O)C(c3ccc(F)cc3)=NC23CCCCCC3)c(C)c1 | 11.7% (inactive) |  |
| Cc1cc(NC(=O)CCS(=O)(=O)c2ccc(F)cc2)no1 |  | 44.7 µM (active) |
| O=[N+]([O-])c1ccc(N/N=C2/CCCCC2c2ccccn2)c([N+](=O)[O-])c1 (centres undefined) |  | 3.55 µM (active) |
| O=C(OCc1ccccc1F)c1ccc2c(c1)OCCO2 | 16.1% (inactive) |  |
| Cc1c(Cl)cccc1NC(=O)CCS(=O)(=O)c1ccc2c(c1)oc(=O)n2C | 0.617% (inactive) |  |
| CCN(CC)/[N+]([O-])=N/Oc1cc(O/[N+]([O-])=N/N2CCCC2CO)c([N+](=O)[O-])cc1[N+](=O)[O-] (centres undefined) | 27.8% (inactive) |  |
| O=C(NCc1ccccc1)C(=O)NCC(c1ccco1)S(=O)(=O)c1ccc(Cl)cc1 (centres undefined) | 3.23% [at 57.1 µM] (inactive) |  |
| O=C(Cn1c[n+](CC(=O)c2ccc([N+](=O)[O-])cc2)cn1)c1ccc([N+](=O)[O-])cc1 | -30.7% (inactive) |  |
| COc1cccc(C2C(C(=O)Nc3ccc(C)cc3C)=C(C)Nc3c(C(=O)Nc4ccccc4)cnn32)c1 (centres undefined) | 2.63% (inactive) |  |
| O=C(NCCC1=CCCCC1)c1ccc2c(c1)N(Cc1ccccc1F)C(=O)c1ccccc1S2(=O)=O | 41.9% (inactive) |  |
| Cc1ccc(C)c(NC(=O)Cn2ccn(-c3ccc(F)cc3)c(=O)c2=O)c1 | 7.31% (inactive) |  |
| O=C(/C=C/c1ccc([N+](=O)[O-])o1)NNC(=O)c1ccc(F)cc1 |  | 3.16 µM (active) |
| O=C(C1COc2ccccc2O1)N(Cc1cccnc1)c1nc2c(F)cc(F)cc2s1 (centres undefined) | 23.2% [at 57.1 µM] (inactive) |  |
| NC(=O)c1ccsc1NC(=O)c1ccco1 |  | 56.2 µM (active) |
| O=C(O)C1=C/C(=C/C=[N+]2c3cc(O)c(O[C@H]4OC(CO)[C@@H](O)[C@@H](O)[C@@H]4O)cc3C[C@@H]2C(=O)[O-])C[C@H](C(=O)O)N1 (some centres undefined) | -0.117% (inactive) |  |
| O=C1c2ccccc2C(=O)N1c1ccc(S(=O)(=O)N2CCOCC2)c2ccccc12 | 5.9% (inactive) |  |

| Structure (SMILES) | activity change, negative = inhibition | Potency |
| --- | --- | --- |
| CCOc1ccc(N2C(=O)CC(N(CCc3ccc(OC)c(OC)c3)C(=S)Nc3ccccc3)C2=O)cc1 (centres undefined) | -11.6% (inactive) |  |
| COc1ccc(CCNC(=O)CCCn2c(=O)c3ccccc3n(Cc3ccc(F)cc3Cl)c2=O)cc1OC | 13.4% (inactive) |  |
| Cc1ccccc1CN1CCN(CC(=O)NCc2ccccn2)C1=O | 2.68% (inactive) |  |
| CC(C)(C)c1ccc(C(=O)C[n+]2cccc3cc(Cl)ccc32)cc1 | 6.36% (inactive) |  |
| COc1cc(OC)cc(C(=O)Nc2ccc(-c3nc4ccccc4o3)c(O)c2)c1 |  | 28.2 µM (active) |
| Cc1cccc(-n2ncc(Cl)c(Cl)c2=O)c1 |  | 44.7 µM (active) |
| CCCCNC(=O)Cn1c(SCc2cccc(Cl)c2)nc2ccncc21 | 12.1% (inactive) |  |
| O=C(CC1N=C2c3ccccc3N=C(SCc3ccc(F)cc3)N2C1=O)NCc1cccs1 (centres undefined) | 1.84% [at 57.1 µM] (inactive) |  |
| Cc1ccc(C)n1-c1nnc(N2CCC(C(=O)NCc3ccc(F)cc3)CC2)s1 | -27.1% (inactive) |  |
| O=C(OCCN1C(=O)c2ccccc2C1=O)Oc1ccccc1 | 29.4% (inactive) |  |
| CCOc1ccccc1CNC(=O)c1ccc(-n2c(C)cc3c2CCC(C)C3)cc1 (centres undefined) | -7.5% (inactive) |  |
| CN(N=O)c1ccc(C=C2c3ccccc3-c3ccccc32)cc1 | 11.1% (inactive) |  |
| CC(C)Cn1c(=O)c2ccccc2n2c(-c3cccc(Cl)c3)nnc12 | 20.3% (inactive) |  |
| COc1ccc(CNC(=O)c2cc3c(=O)[nH]c4ccc(C)cc4c3s2)c(OC)c1 | 25.7% (inactive) |  |
| Cc1cccc(N2CCN(C(=O)c3ccc4c(c3)CCN4S(=O)(=O)c3ccccc3)CC2)c1C | 23.9% (inactive) |  |
| COc1cccc(CNC(=O)c2ccc3c(Cl)c4c(nc3c2)CCCC4)c1 | 39.5% (inactive) |  |
| Cc1ccccc1CN1CCC(CNC(=O)c2c(C)oc3ncnc(N4CCCCC4)c23)CC1 | 16.4% (inactive) |  |
| CCOC(=O)c1ccc(N2C(=O)CC(N3CCC(C(=O)OCC)CC3)C2=O)cc1 (centres undefined) | -18.9% (inactive) |  |
| CCOc1cccc2c1N[C@@H](c1ccc(C(=O)O)cc1)[C@H]1CC=C[C@@H]21 |  | 11.2 µM (active) |
| COc1ccc(-c2nc(S(=O)(=O)c3ccccc3)c(N3CCCCC3)o2)cc1 | -3.21% (inactive) |  |
